Source: PubChem BioAssay AID504850 (National Center for Advancing Translational Sciences (NCATS), 2011)
Screen size: about 2,300 compounds; about 1,200 (52%) were called active. Roughly 34% stayed inconclusive and do not appear here. The set was probably picked from earlier hits. Some of the results follow. Unmarked numbers belong to inactive results. Calls come from the whole dose curve; as a rule, active = well fitted inhibition curve with a large enough effect; inconclusive = small, poorly fitted or top-dose-only effect, or effect the other way; inactive = no such curve, though single readings can be large or run the other way.

Test: Confirmation screen for delayed death inhibitors of the malarial parasite plastid, 48 hour incubation; note: nearly all actives have a fitted effect of over 65% in size
Conditions: P. falciparum-infected erythrocytes, luciferase growth; series mostly up to 28.7 µM; activity change, negative = inhibition: at the top concentration
Procedure, shortened: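 Erythrocytes infected with luciferase-expressing P. falciparum (2% hematocrit, 0.1% parasitemia) incubated with compounds 48 hours at 37 C, 5% CO2, in RPMI/Albumax. Growth inhibition scored as reduced luminescence after detection reagent.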
% is set by controls: 0 for no effect and ±100 for the full control effect; potency is the fitted concentration of half-maximal effect.

SMILES | Potency | activity change, negative = inhibition
O=S(=O)(c1cccs1)N1CCC(CO)(Cc2cccc(F)c2)CC1 |  | -62%
O=c1[nH]c(=O)n(Cc2ccco2)c2c1C(C(F)(F)F)(C(F)(F)F)N=C(CCc1ccccc1)N2 | 11.2 µM (active) | 
COc1ccc(-c2cc(C)no2)cc1S(=O)(=O)Nc1cccc(CN2CCCC2)c1 | 14.1 µM (active) | 
Cc1cc2c(c(=O)n1Cc1ccco1)C(c1cccnc1)C(C#N)=C(N)O2 (centres undefined) |  | -11.5%
COc1cccc(NC(=O)[C@H](Cc2c[nH]c3ccccc23)NC(=O)[C@@H]2Cc3ccccc3CN2)c1 | 14.1 µM (active) | 
O=C(Nc1ccccc1)N1CCC(O)(c2cccc(C(F)(F)F)c2)CC1 | 11.2 µM (active) | 
O=C(Nc1ccc(N2CCCCC2)c(Cl)c1)c1cccnc1 | 11.2 µM (active) | 
CCOC(=O)C(C(=O)OCC)C(Nc1cccc(Br)c1)c1ccccc1 (centres undefined) | 14.1 µM (active) | 
ClC(/C=N/n1cnnc1)=C/c1ccccc1 | 14.1 µM (active) | 
CCOc1ccc(S(=O)(=O)N2CCOCC2)cc1NC(=O)CN1C(=O)NC(CC)(c2ccccc2)C1=O (centres undefined) | 12.6 µM (active) | 
O=C(CN1CCCCC1)N/N=C/c1ccc(Cl)cc1 |  | 4.48%
CCOC(=O)C(Cc1ccccc1)C(=O)Nc1cccc2ccccc12 (centres undefined) | 3.98 µM (active) | 
CCOC(=O)C1(CCc2ccccc2)CCN(Cc2ccccn2)CC1 | 4.47 µM (active) | 
CCCC(=O)N1CCN(c2ccc(NC(=O)c3ccc([N+](=O)[O-])o3)cc2Cl)CC1 | 11.2 µM (active) | 
CCCCNC(=O)c1ccc(CS(=O)(=O)c2cccc(C(F)(F)F)c2)o1 |  | -12.9%
CCOC(=O)c1c(NC(=O)c2c(-c3ccccc3)noc2C)sc(C)c1-c1ccccc1 | 6.31 µM (active) | 
CCCc1cc(NCc2ccccn2)n2nc(C)c(-c3ccccc3)c2n1 | 5.62 µM (active) | 
C=C1c2c(Cl)ccc(O)c2C(O)=C2C(=O)[C@]3(O)C(O)=C(C(N)=O)C(=O)[C@@H](N(C)C)[C@@H]3[C@@H](O)C12 (some centres undefined) | 3.98 µM (active) | 
O=[N+]([O-])c1cccc(-c2c[n+]3c(n2-c2ccccc2)SCC3)c1 | 2.51 µM (active) | 
Cc1cccc(N2CCN(S(=O)(=O)c3ccc4c(c3)NC(=O)CO4)CC2)c1C | 15.8 µM (active) | 
COc1ccccc1-c1coc2cc(OC(=O)N3CCOCC3)ccc2c1=O |  | 7.66%
Cn1nc(C(F)(F)F)c(C(=O)Nc2ccc(F)cc2F)c1Sc1ccc(C(F)(F)F)cc1 | 12.6 µM (active) | 

SMILES | Potency | activity change, negative = inhibition
COc1ccc(NC(=O)Cc2coc3cc(C)c(C(C)C)cc23)cc1S(=O)(=O)N1CCOCC1 | 12.6 µM (active) | 
CCN1CCN(c2ccc(NC(=O)c3ccc([N+](=O)[O-])o3)cc2Cl)CC1 | 7.94 µM (active) | 
C[N+]1(CCCCSc2ccc(O)cc2)CCCCC1 | 7.08 µM (active) | 
O=C(c1ccsc1)N1CCCC(N2CCN(c3cccc(C(F)(F)F)c3)CC2)C1 (centres undefined) | 14.1 µM (active) | 
COc1ccccc1CNC(=O)CCCn1nc(C)c2c(C)n(-c3ccccc3)nc2c1=O | 12.6 µM (active) | 
COc1ccc(N(CC(=O)NCCSCc2ccc(C)cc2)S(=O)(=O)c2ccccc2)cc1 | 12.6 µM (active) | 
O=C(N/N=C/c1ccccn1)c1cc([N+](=O)[O-])cc([N+](=O)[O-])c1 | 10 µM (active) | 
CC(=O)Nc1sc2c(c1-c1nc3ccccc3s1)CCN(C(C)C)C2 | 4.47 µM (active) | 
O=C(C=C=Nc1ccccc1)C(=O)N=C=Cc1ccccc1 | 14.1 µM (active) | 
N=c1c2c(n(Cc3ccc(Cl)c(Cl)c3)c3c1CCC3)CCCC2 | 0.355 µM (active) | 
CCN1CCN(c2ccc(S(=O)(=O)N3CCCCC3)cc2NC(=O)COc2cc(C)ccc2Cl)CC1 | 14.1 µM (active) | 
O=C(C[n+]1cc(Br)cc2ccccc21)c1ccccc1 | 10 µM (active) | 
Cc1ccc(OCCSCc2nnc(NC(=O)Nc3cccc(Cl)c3)s2)cc1 | 2.82 µM (active) | 
N=C(N)c1ccc(OCCCCCOc2ccc(C(=N)N)cc2)cc1 | 1 µM (active) | 
CC(C)(C)OC(=O)CNC(=O)c1[nH]cnc1C(=O)NC1CCN(C(=O)OC(C)(C)C)CC1 | 14.1 µM (active) | 
COc1ccc(NC(=O)c2cc([N+](=O)[O-])ccc2N2CCN(C)CC2)cc1 |  | -7.89%
CCC1CN(C(=O)N2CCC(C(=O)NCc3cccc(OC)c3OC)CC2)c2cc(C)ccc2O1 (centres undefined) | 12.6 µM (active) | 
CC(NC(=O)c1ccc([N+](=O)[O-])o1)C12CC3CC(CC(C3)C1)C2 (centres undefined) | 12.6 µM (active) | 
Cc1ccc(C(=O)OCc2nc(N)nc(Nc3ccccc3C)n2)cc1 | 12.6 µM (active) | 
Cc1nn(-c2ccccc2)c(C)c1/C=N/n1c(-c2ccccc2Br)n[nH]c1=S | 14.1 µM (active) | 
Cc1ccccc1-c1nc(CS(=O)CC(=O)NC(C)CCc2ccccc2)c(C)o1 (centres undefined) |  | -15.9%
C=CCNC(=O)c1onc(CSc2cc(C)ccc2C)c1C(=O)O |  | -10.4%
